Pf growth 96h: Primary qHTS for delayed death inhibitors of the malarial parasite plastid, 96 hour incubation; P. falciparum luciferase reporter growth, 96 h; Potency, µM (highest dose often 28.7 µM), inactives show at the top dose activity change, negative = inhibition, hits mostly inhibitors; 6.9% of 320,000 active; AID 504834, 2011; further: potency means the concentration at half of the fitted maximal effect; on the % scale 0 is the no-effect control and ±100 the full control effect
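Compounds incubated with erythrocytes infected by luciferase-expressing P. falciparum (2% hematocrit, 0.05% parasitemia final) for 96 hours, 37 C in 5% CO2. Growth inhibition scored as decreased luciferase luminescence.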
HCMV antiviral: qHTS Assay for inhibitors of the human cytomegalovirus (HCMV). HFF cells, HCMV-luciferase reporter, 72 h; hits give low values. activity change, negative = inhibition, % at 57.5 µM. 4.5% of 410,000 active. AID 1259415, 2018; in the data active means activity change below about -60%; inconclusive means no clear call, values can overlap the other calls; inactive means above about -39%; further: on the % scale 0 is the no-effect control and ±100 the full control effect
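Human foreskin fibroblasts infected with luciferase-reporter HCMV at MOI 1 PFU/cell, compounds at two doses. Luciferase measured 72 h post infection; normalized to buffer-only basal and Salinomycin (10uM) controls.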
Shiga toxin inh: A qHTS for Small Molecule Inhibitors of Shiga Toxin; 9.2% of 290,000 active; Vero cells, Shiga toxin protein synthesis inhibition reporter; inhibition, % at 38.7 µM; in the data active means inhibition mostly above about 28%, no sharp cut-off; inactive means mostly below about 43%; further: 0% is about no effect
CHX counter: Cycloheximide Counterscreen for Small Molecule Inhibitors of Shiga Toxin; 12% of 300,000 active; cell reporter, cycloheximide protein synthesis inhibition counterscreen; AID 2314, 2010; max response, %; in the data active means max response mostly above about 13%, no sharp cut-off; inactive means mostly below about 14%; further: read at 38.3 µM for the half of the compounds with a filed dose; 0% is about no effect
Pf growth 48h: Primary qHTS for delayed death inhibitors of the malarial parasite plastid, 48 hour incubation. P. falciparum luciferase growth in erythrocytes, 48 h. Potency, µM (doses to about 28.7 µM), inactives show at the top dose activity change, negative = inhibition, hits mostly inhibitors. 5.9% of 310,000 active. AID 504832, 2011; further: potency means the concentration at half of the fitted maximal effect; on the % scale 0 is the no-effect control and ±100 the full control effect
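Cell-based growth assay: transgenic P. falciparum expressing firefly luciferase, cultured in red cells within RPMI 1640 containing 0.5% w/v Albumax, 24 mM bicarbonate and gentamycin. A drop in luciferase activity indicates inhibition.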
* hit, by the source's call. Most compounds without a hit are left out; they make up all but 20% or so of the library. Unless noted, the call rests on the fitted dose curve; in most records, active means well fitted inhibition curve with a large enough effect; inconclusive means small, poorly fitted or top-dose-only effect, or another doubt; inactive means no such curve, though single readings can be large or run the other way.

What do the screens show for `c1ccc(-c2nc3ccccc3s2)nc1`?
Pf growth 96h: 335%; HCMV antiviral: 76; Shiga toxin inh: 76*; CHX counter: 61*; Pf growth 48h: 273%

How did COc1ccc(C)cc1NC(=O)c1cnc2n(c1=O)CCS2 do in these assays?
Pf growth 96h: inconclusive; HCMV antiviral: 51; Shiga toxin inh: 6; CHX counter: 10*; Pf growth 48h: 27%

What do the screens show for `Cc1ccc(S(=O)(=O)c2nc(-c3cccs3)oc2N2CCC(C(N)=O)CC2)cc1`?
HCMV antiviral: 18

Results for Cc1[nH]n(-c2cccc(Cl)c2)c(=O)c1C=NCc1ccco1 ?
Pf growth 96h: -4%; HCMV antiviral: 1; Shiga toxin inh: 107*; CHX counter: 43*; Pf growth 48h: 141%

How did Cc1ccc(NC(=O)CCNC(=O)Cn2cnc3ccccc3c2=O)cc1F do in these assays?
Pf growth 96h: 9%; HCMV antiviral: 14; Shiga toxin inh: -5; CHX counter: -4; Pf growth 48h: -4%

How did CN(Cc1ncc[nH]1)C(=O)c1cc(COc2c(F)cccc2F)on1 do in these assays?
Pf growth 96h: 28%; HCMV antiviral: -29; Shiga toxin inh: 14; CHX counter: 1; Pf growth 48h: 32%

What do the screens show for `COc1ccc(Br)cc1CNCc1c(C(=O)O)c(C)n(Cc2ccccc2C)c1C`?
HCMV antiviral: 1

How did Cc1ccc(Cl)cc1N1CCN(C(=O)c2cc3ccc4cccnc4c3[nH]2)CC1 do in these assays?
HCMV antiviral: -70*

How did NC(N)=NCC(O)CN(c1ccccc1)c1ccccc1 (centres undefined) do in these assays?
Pf growth 96h: 1.5µM*; HCMV antiviral: -38; Shiga toxin inh: -2; CHX counter: -1; Pf growth 48h: 1.2µM*

What do the screens show for `O=C(Nc1ccc2c(c1)C(=O)OC2)c1ccccc1Cl`?
Pf growth 96h: 32%; HCMV antiviral: -91*; Shiga toxin inh: 23; CHX counter: 26*; Pf growth 48h: 4%

What do the screens show for `Cc1ccc(SCCC(=O)N2CCC(C(N)=O)CC2)cc1`?
Pf growth 96h: inconclusive; HCMV antiviral: 36; Shiga toxin inh: -6; CHX counter: 14*; Pf growth 48h: 28%

What do the screens show for `c1ccc(-c2n[nH]c(-c3ccccn3)n2)nc1`?
Pf growth 96h: 26%; HCMV antiviral: 84; Shiga toxin inh: 62*; CHX counter: 33*; Pf growth 48h: 111%

What do the screens show for `OC(COc1ccccc1)CN1CCN(CC(O)COc2ccccc2)CC1` (centres undefined)?
Pf growth 96h: 17%; HCMV antiviral: -10; Shiga toxin inh: 11; CHX counter: -2; Pf growth 48h: 9%

How did CC1CCN(CCCNC(=O)c2cn(C)c3ccc(S(=O)(=O)N(C)C4CCCCC4)cc3c2=O)CC1 do in these assays?
HCMV antiviral: 13

Results for CC(=O)c1cccc(NC(=O)c2ccc(Br)o2)c1 ?
Pf growth 96h: -6%; HCMV antiviral: 27; Shiga toxin inh: 63*; CHX counter: 24*; Pf growth 48h: 23%

Results for Cc1cc(Cl)ccc1OCCCC(=O)NCCN1C(=O)S/C(=C\c2cccnc2)C1=O ?
Pf growth 96h: inconclusive; HCMV antiviral: 40; Shiga toxin inh: 40; CHX counter: 31*; Pf growth 48h: 16%

How did COc1ccccc1NC(=O)Cc1c(F)cccc1Cl do in these assays?
Pf growth 96h: inconclusive; HCMV antiviral: 5; Shiga toxin inh: -11; CHX counter: -7; Pf growth 48h: inconclusive

How did Cc1cc2occ(CC(=O)Nc3nnc(C4CC4)s3)c2cc1C do in these assays?
HCMV antiviral: -10; Shiga toxin inh: 22; CHX counter: -6; Pf growth 48h: -3%

How did CCOC(=O)c1ccc(NC(=O)CSc2nc(SC)ns2)cc1 do in these assays?
Pf growth 96h: inconclusive; HCMV antiviral: 83; Shiga toxin inh: 60*; CHX counter: 48*; Pf growth 48h: -19%

How did COc1ccccc1N1CCN(C(c2ccccn2)c2nnnn2C2CCCCC2)CC1 (centres undefined) do in these assays?
HCMV antiviral: 20; Shiga toxin inh: -9; CHX counter: -4; Pf growth 48h: 9.3µM*

Results for COc1cccc(CNC(=O)c2cccc(S(=O)(=O)N3CCN(C)CC3)c2)c1 ?
Pf growth 96h: 5%; HCMV antiviral: 25; Shiga toxin inh: 4; CHX counter: -1; Pf growth 48h: -7%

Results for CN(C)c1cccc(Nc2nccc3[nH]c(-c4ccsc4)cc23)c1 ?
HCMV antiviral: -8

Results for COc1cc(O)c(C(CC(=O)N2CCCC(C)C2)c2cc(OC)c(OC)c(OC)c2)c(OC)c1 (centres undefined) ?
Pf growth 96h: inconclusive; HCMV antiviral: 13; Shiga toxin inh: 3; CHX counter: 5; Pf growth 48h: inconclusive

How did O=C1c2ccccc2C(=O)N1CCCOc1ccccc1 do in these assays?
HCMV antiviral: 5; Shiga toxin inh: 90*; CHX counter: 39*; Pf growth 48h: 53%

How did Cc1ccc(CN=c2c([N+](=O)[O-])nn(-c3cccc(Cl)c3)n2O)cc1 do in these assays?
Pf growth 96h: inconclusive; HCMV antiviral: inconclusive; Shiga toxin inh: 7; CHX counter: 8; Pf growth 48h: inconclusive

Results for CCOC(=O)C1CCCN(S(=O)(=O)c2cc(-c3cc(C)no3)ccc2C)C1 (centres undefined) ?
HCMV antiviral: 0

How did COc1cc(NC(=O)c2c3c(nc4ccccc24)CCC3)cc(OC)c1 do in these assays?
Pf growth 96h: inconclusive; HCMV antiviral: -102*; Shiga toxin inh: -12; CHX counter: 4; Pf growth 48h: -21%

Results for Cc1ccc(S(=O)(=O)N2CCN(c3ncnc4scc(-c5ccc(F)cc5)c34)CC2)cc1 ?
Pf growth 96h: -24%; HCMV antiviral: -12; Pf growth 48h: inconclusive

How did Cc1c(NC(=O)COC(=O)CSc2ccc(C(N)=O)cc2[N+](=O)[O-])c(=O)n(-c2ccccc2)n1C do in these assays?
Pf growth 96h: -17%; HCMV antiviral: 14; Shiga toxin inh: -13; CHX counter: 5; Pf growth 48h: 10%

What do the screens show for `CCOc1ccc(NC(=O)CCCn2nc(C)c3c(C)n(-c4ccccc4)nc3c2=O)cc1`?
Pf growth 96h: 12µM*; HCMV antiviral: -2; Shiga toxin inh: -2; CHX counter: -3; Pf growth 48h: inconclusive

Results for O=C(Nc1ccccc1)N1CCCN(c2ccc(C(F)(F)F)cc2[N+](=O)[O-])CC1 ?
Pf growth 96h: 10µM*; HCMV antiviral: 5; Shiga toxin inh: -2; CHX counter: -4; Pf growth 48h: 13µM*

Screening data (PubChem)
